The values below come from the supplement of paper PMC4206467.

This test deals with Perkinsus marinus PRA240. Nature of the test: ATP content (proliferation) relative to DMSO control; higher = more parasite growth (less inhibition). As to conditions: 20 µM; 4 days. The protocol:
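Perkinsus marinus PRA240 trophozoites (2-5x10^6 cells/ml, 100 µl, 96-well) were exposed once to MMV Malaria Box compounds at 20 µM (0.1% DMSO) in triplicate. ATP content (ATPlite bioluminescence) was read at day 4 post-exposure and normalised to DMSO + cells control wells (100% activity). Compounds were identified by joining plate and well to the Malaria Box list.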
Compound `O=C(Nc1cccc(C(F)(F)F)c1)c1cc(Cl)ccc1O` returned an ATP content of 2.99%. The figure for `O=C(NCCCN1CCC(N2CCCCC2)CC1)C1=Cc2cc(Br)ccc2OC1` is 224%; for `O=C1c2ccccc2C2=Nc3ccccc3SC(c3cccc(F)c3)C12` (stereo not drawn) it is 36.8%. Regarding `CCOc1cc(Cl)c(C(C)NC(=O)c2cccc(OC)c2)cc1OCC` (stereo not drawn), the ATP content was determined as 85.3%.

With `COc1cc2cc(C(=O)Nc3ccccc3)c(N)nc2cc1OC`, the ATP content stood at 44.3%. Then `O=C(CCl)NCCOc1ccc(Cl)cc1Cl`, with 99.9%; and `Cc1ccc(C)c(-c2csc(Nc3ccc(C)c(C)c3)n2)c1`, with 93.6%; and `O=C(NC(c1ccccc1)c1ccc2cccnc2c1O)c1ccccc1` (stereo not drawn), with 26.3%. Compound `Cc1ccc(CSCc2ccc(C(=O)NC3CC3)o2)cc1` had an ATP content of 54.8%. The compound `Cc1ccccc1OCCSc1nc2ccc(NC(=O)c3ccccc3)cc2s1` yielded an ATP content of 50.6%.

Compound `COc1ccc(C(=O)NC(c2ccccc2Cl)c2cc(Cl)c3cccnc3c2O)cc1` (stereo not drawn) displayed an ATP content of 29.8%. The figure for `CCCn1c(=N)c(C(=O)NC2CCCCC2)cc2c(=O)n3cccc(C)c3nc21` is 64.4%; for `CCCc1c(C)nc2ccccc2c1O` it is 28.8%.

On to `CCC(C)NCC(O)(c1ccc(Cl)cc1)c1ccc(Cl)cc1` (stereo not drawn), for which the ATP content came out at 78.7%. Then `CN(C)CCNc1cc(-c2ccccc2)nc2ccccc12`, with 106%. For the compound `Oc1c2c(nc3ccccc13)CCCC2`, the ATP content is 42.5%.

Turning to `Cc1cc(Nc2cccc(F)c2)nc(NCc2ccccc2)n1`, the ATP content was determined as 94.7%. Then `CCCCCn1c(=N)n(CC(O)COc2cccc(C)c2)c2ccccc21` (stereo not drawn), with 127%.
